In the library only some 5.6% were active in any assay of this set; here they are far more common.
ALR H2O2 inh: inhibitors of human sulfhydryl oxidase ALR | purified ALR, DTT oxidation, H2O2 HRP-luminol luminescence | inhibition, % (test concentration not listed) | 290,000 compounds, 3.8% hits;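 active means mean replicate inhibition above about 79%, with every replicate also reaching it, limit read from the data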
Target sequence (P55789 whole entry, looked up): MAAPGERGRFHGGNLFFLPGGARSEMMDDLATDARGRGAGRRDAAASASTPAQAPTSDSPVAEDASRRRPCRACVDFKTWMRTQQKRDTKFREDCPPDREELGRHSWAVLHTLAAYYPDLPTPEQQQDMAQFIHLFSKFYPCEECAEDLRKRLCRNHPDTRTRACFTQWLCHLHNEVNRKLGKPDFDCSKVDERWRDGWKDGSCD
PfM18AAP inh: PfM18AAP enzyme inhibition; inhibition, % at 7.35 µM; 290,000 compounds, 1.2% hits; recombinant PfM18AAP, H-Glu-NHMec fluorogenic cleavage;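 active means inhibition above the campaign mean inhibition over all tested compounds plus 3 SD, cut at about 28% in these data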
PHOSPHO1 block: blocks human PHOSPHO1 phosphatase activity; Q8TCT1; recombinant PHOSPHO1, absorbance phosphatase assay; inhibition, % at 13.3 µM; 290,000 compounds, 1.1% hits; AID 1565; in the data active means inhibition above about 60%
Target sequence (Q8TCT1 whole entry, looked up): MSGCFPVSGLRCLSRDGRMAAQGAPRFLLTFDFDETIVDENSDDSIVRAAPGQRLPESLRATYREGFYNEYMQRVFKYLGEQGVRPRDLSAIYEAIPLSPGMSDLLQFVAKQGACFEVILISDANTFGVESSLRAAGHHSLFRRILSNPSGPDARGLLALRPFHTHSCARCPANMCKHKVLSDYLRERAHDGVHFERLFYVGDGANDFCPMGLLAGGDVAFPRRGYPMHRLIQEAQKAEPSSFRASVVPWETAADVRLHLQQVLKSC
Cardio protect: protects H9c2 cardiomyocytes from peroxide injury; H2O2 injury protection, ATPLite, 2 h; protection from H2O2 cell death, % at 20 µM; 360,000 compounds, 0.63% hits; AID 588492;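 active means compounds giving at least 50% protection of heart cells from peroxide-induced death in the single-dose screen, raw or plate-pattern-corrected value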
PfG6PD inh: PfG6PD (Plasmodium falciparum) enzyme inhibition; PfGluPho enzyme, NADPH resazurin-diaphorase fluorescence; inhibition, % at 20 µM; 350,000 compounds, 0.78% hits;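 active means inhibition reaching at least a set limit at 20 µM in the primary screen, cut at about 59% in these data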
Each line names hits and unclear results; the compound was inactive in the other large screens.

Fc1ccc(-n2c(Cn3nnc4ccccc43)n[nH]c2=S)cc1	PfM18AAP inh 30.0
O=C(O)CN1C(=O)/C(=C/c2ccsc2)SC1=S	PfM18AAP inh 29
CCn1c(SCC(=O)NNC(=S)Nc2ccc(C)cc2)nnc1-c1ccc(Cl)cc1	ALR H2O2 inh 97
Cc1oc(-c2ccccc2Cl)nc1CS(=O)(=O)CC(=O)NCCN1CCOCC1	ALR H2O2 inh 93
Cn1ccnc1SCC(=O)Nc1cccc(C(F)(F)F)c1	ALR H2O2 inh 100
Cc1cccc(C(O)c2ncc(-c3ccc(C(F)(F)F)cc3)[nH]2)c1C (stereo not given)	none (no result: ALR H2O2 inh, PfM18AAP inh, PHOSPHO1 block, PfG6PD inh)
C[C@@H]1CCCCO[C@H](CN(C)Cc2ccc(C(F)(F)F)cc2)[C@@H](C)CN([C@H](C)CO)C(=O)c2cc(NS(=O)(=O)c3cn(C)cn3)ccc2O1	none (no result: ALR H2O2 inh, PfM18AAP inh, PHOSPHO1 block)
Cc1ccnc(Nc2nc(-c3ccc(O)cc3)cs2)c1	none
Cc1ccc(S(=O)(=O)N2CCN(C(=O)CSc3nnc(C)c(=O)[nH]3)CC2)cc1	PHOSPHO1 block 90
CCc1ccc(NC(=S)NNC(=O)c2ccccc2OC(F)F)cc1	none (no result: Cardio protect, PfG6PD inh)
Cc1ccc(S(=O)(=O)NCC(=O)OCc2csc(-c3ccccc3)n2)cc1	none
COc1ccc(CC(=O)OCC(=O)Nc2ccc(F)cc2)cc1	none (no result: ALR H2O2 inh, PfM18AAP inh, PHOSPHO1 block)
Fc1ccc(-c2nc3ccccc3[nH]2)cc1	none (no result: ALR H2O2 inh)
Cc1cc(N=Nc2ccccc2C(=O)O)c(C)c(C)c1O	ALR H2O2 inh 81
NC(=O)C1(Nc2ccc(Br)cc2)CCCC1	none (no result: ALR H2O2 inh, PfM18AAP inh, PHOSPHO1 block)
CCOC(=O)c1[nH]c2ccc(OC)cc2c1NC(=O)CCN1CCC(C)CC1	PHOSPHO1 block 71 (no result: Cardio protect)
O=c1n2c(c(O)n1C1CCCCC1)C(c1ccccc1)=Nc1ccccc1C2	none (no result: ALR H2O2 inh, PfM18AAP inh, PHOSPHO1 block, PfG6PD inh)
O=C(/C(=N/N=C/c1ccc(O)c(O)c1O)c1ccccc1)c1ccccc1	ALR H2O2 inh 99, Cardio protect 58
Cn1c(SCC(=O)CC(=O)Nc2ccccc2)nnc1-c1ccc(O)cc1	none (no result: ALR H2O2 inh)
CCOc1ccccc1NC(=S)NCc1ccccc1	none
O=C(NCc1cccc(Br)c1)C1CC2Cn3c(nc4ccccc43)C2N1c1ccccc1 (stereo not given)	ALR H2O2 inh 77 (no result: PfM18AAP inh, PHOSPHO1 block)
O=C1Nc2ccc([N+](=O)[O-])cc2OC1CCN1CCN(c2ccccc2)CC1 (stereo not given)	ALR H2O2 inh 94
COCc1cc(C)n(CC(=O)N/N=C/c2ccc(-c3ccc(Cl)c(C(=O)O)c3)o2)c(=O)c1C#N	none
CC(C)COc1ccc(N)cc1OCC(C)C	ALR H2O2 inh 98.7
Cc1[nH]c2ccccc2c1/C=N/NC(=O)Cc1cccs1	ALR H2O2 inh 94
CCC(=O)Nc1ccc(Nc2ccccc2)cc1	none (no result: ALR H2O2 inh)
CC1=C(C(=O)N(C)C)CC(CC(=O)NCC2CCCCC2)C(=O)N1Cc1ccccc1 (stereo not given)	none (no result: ALR H2O2 inh, PfM18AAP inh, PHOSPHO1 block)
Cc1ccc2nc3c(c(Nc4ccc5c(c4)OCCO5)c2c1)CCC3	ALR H2O2 inh 98
O=C(CNCCc1ccc(Cl)cc1Cl)NCc1ccco1	PHOSPHO1 block 63
CC1CCN(C(c2ccc(N(C)C)cc2)c2nnnn2Cc2ccccc2)CC1 (stereo not given)	PHOSPHO1 block 69 (no result: ALR H2O2 inh)
CCCc1cc(C(=O)N2CCCC(N3CCN(c4ccc(F)cc4)CC3)C2)no1 (stereo not given)	ALR H2O2 inh 98
COc1ccc(-c2nc(CS(=O)(=O)CC(=O)NCCCN3CCOCC3)c(C)o2)cc1	none
CCNC(=O)C1(C)CCN(C(=O)c2ccc(OC)cc2OC)C1 (stereo not given)	none (no result: ALR H2O2 inh, PfM18AAP inh, PHOSPHO1 block, PfG6PD inh)
O=C(N/N=C/c1cn(-c2ccccc2)nc1-c1cccnc1)c1cccnc1	Cardio protect 52
CC(=N\Nc1ccccc1)/C(=N/O)C(=O)Nc1ccccc1	ALR H2O2 inh 97
NC(=S)NN=Cc1nccc2c(C(F)(F)F)cccc12	none (no result: ALR H2O2 inh, PfM18AAP inh, PHOSPHO1 block)
Cc1c(Br)cc(C(=O)NCc2ccco2)c(C)c1C	ALR H2O2 inh 98
C[N+]1(CCOc2ccc([N+](=O)[O-])cc2)CCOCC1	PHOSPHO1 block 96.8
Cc1ccc(-c2nc(CS(=O)CC(=O)NC3CCC(C)CC3)c(C)o2)cc1 (stereo not given)	ALR H2O2 inh 99
CCOc1ccccc1N=c1oc2cc(O)ccc2cc1C(=O)NCC1CCCO1 (stereo not given)	ALR H2O2 inh 98
COc1cc(S(=O)(=O)N(Cc2ccccc2)CC2CCCO2)ccc1-n1cnnn1 (stereo not given)	none (no result: ALR H2O2 inh)
O=C(O)c1cc(O)c2c(c1)C(=O)c1cccc(O)c1C2=O	PfM18AAP inh 28
O=C(CSc1ccccc1)Nc1ccc(N2CCN(c3ccccc3)CC2)c(F)c1	ALR H2O2 inh 99.7
N#Cc1ccccc1OCC(=O)Nc1c(C(=O)C2CC2)oc2ccccc12	ALR H2O2 inh 90
CC(C)(C)n1nnnc1C(c1cccnc1)N1CCN(c2ccccc2)CC1 (stereo not given)	none
CCOc1ccc(NC(=O)N2CCC(C(N)=O)(N3CCCCC3)CC2)cc1	PfM18AAP inh 28
O=C(NCCO)Nc1ccc(Cl)cc1	PHOSPHO1 block 69
COc1ccc(-c2cn(-c3ccccc3)nc2CO)cc1	ALR H2O2 inh 97
CCOC(=O)[C@@H]1[C@H]2COc3ccccc3[C@@H]2N2C(=O)N(c3cccc(Cl)c3)C(=O)[C@]12C	none
CC(=O)Oc1ccc(Nc2ccccc2)cc1	ALR H2O2 inh 99
Cc1ccc(C2=NNC(C(O)C(O)C(O)CO)S2)cc1 (stereo not given)	PHOSPHO1 block 84
CCN1CCN(C(C(=O)NC2CCCCC2)c2ccnc3ccccc23)CC1 (stereo not given)	none (no result: ALR H2O2 inh, PfM18AAP inh, PHOSPHO1 block, PfG6PD inh)
Cc1ccc(O)c(CNc2cccc3cccnc23)c1	none (no result: ALR H2O2 inh)
COc1ccccc1/C=C/C=N/n1c(-c2ccc(C)cc2)n[nH]c1=S	PHOSPHO1 block 85.9
FC(F)(F)c1cc(Oc2ccccc2)nc(-c2ccccn2)n1	none
CC(=O)Nc1ccc(NC(=O)C(C)OC(=O)COc2ccc(Nc3ccccc3)cc2)cc1 (stereo not given)	ALR H2O2 inh 99 (no result: PfM18AAP inh, PHOSPHO1 block)
S=c1[nH]nc(-c2ccco2)n1-c1ccc(Br)cc1	none (no result: PfM18AAP inh, PHOSPHO1 block)
CCN(CC)CC(O)CNc1ccnc2c(Cl)ccc(Cl)c12 (stereo not given)	none (no result: ALR H2O2 inh, PfM18AAP inh, PHOSPHO1 block)
CS(=O)(=O)C1=NSC2=NC(=O)/C(=C\c3ccc(OS(=O)(=O)c4ccccc4)cc3)C(=N)N21	none
CCNC(=O)C1(C)CCCN(C(=O)c2cc(C)n(C(C)(C)C)n2)C1 (stereo not given)	none (no result: ALR H2O2 inh, PfM18AAP inh, PHOSPHO1 block, PfG6PD inh)
CCOc1ccc2ccccc2c1/C=N/NC(=O)c1ccc(C)nc1	none
c1ccc2sc(NCC3CCCO3)nc2c1 (stereo not given)	none
Nc1ccc2nc(CCCCc3nc4ccccc4[nH]3)[nH]c2c1	ALR H2O2 inh 100
O=C(N/N=C/c1c(O)n(-c2ccccc2Cl)c(=O)c2ccccc12)C1COc2ccccc2O1 (stereo not given)	Cardio protect 68.3
Oc1c(Br)cc(Br)cc1CNc1ccccn1	ALR H2O2 inh 98
O=C(CC(SCCO)c1ccc(F)cc1)c1ccco1 (stereo not given)	ALR H2O2 inh 89
COc1ccc(Cn2nnnc2C(c2ccc(N(C)C)cc2)N2CCC(C)CC2)cc1 (stereo not given)	none
O=C(O)C(Cc1c[nH]c2ccccc12)NS(=O)(=O)c1ccc(Cl)c(C(F)(F)F)c1 (stereo not given)	none
CC(/C=N/NC(=O)c1nnn(-c2nonc2N)c1C(C)C)=C\c1ccco1	none
O=[N+]([O-])c1ccc(S(=O)(=O)N2CCSC2c2ccco2)cc1 (stereo not given)	none
COc1ccc(NC(=O)CCc2nc3ccccc3c(=O)[nH]2)cc1S(=O)(=O)N1CCCCC1	Cardio protect 93 (no result: PfM18AAP inh, PHOSPHO1 block)
Cc1cc(C(=O)N2CCCC(N3CCN(c4ccc(F)cc4)CC3)C2)no1 (stereo not given)	none
Cc1cc(C(=O)N2CCCC(Nc3ccc(C)c(C)c3)C2)nc(C)n1 (stereo not given)	none (no result: ALR H2O2 inh, PfM18AAP inh, PHOSPHO1 block)

Screens: PubChem, several laboratories
